Bioassay records from PubChem.
hcDAF-12 act: activates DAF-12 receptor from parasite H. contortus | HEK293 hcDAF-12 lit1-tk-luc reporter, luminescence; 0% DMSO, 100% Δ7-dafachronic acid | activation, % at 6.8 µM | actives 1.4% (n = 370,000) | AID 652067;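 active means activation above the mean of all tested compounds plus 3 SD, cut at about 5.5% in these data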;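 further: 100% = response to 3 µM Δ7-dafachronic acid high control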
Wnt act: activators of Wnt/beta-catenin signaling; Wnt/beta-catenin reporter cell assay, activator, plate reader; actives 1.2% (n = 300,000); AID 743398; activation, % at 9.35 µM; in the data active means activation above about 30%, passing the limit was not always enough; inconclusive means no clear call, values can overlap the other calls;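 further: 0% = neutral control wells and 100% = positive control wells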
DAX1 inh: DAX1 (NR0B1) inhibition, primary screen; HEK293T StAR-luciferase reporter, SF-1/DAX-1 repression relief; AID 652010; inhibition, % at 6.8 µM; actives 1.1% (n = 370,000);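 active means inhibition above the mean over all tested compounds plus 3 SD, cut at about 3.6% in these data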;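 further: 0% = DAX-1 cells with DMSO and 100% = cells lacking DAX-1 with DMSO; higher inhibition means more luminescence from relief of DAX-1 repression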
esBAF inh: blocks esBAF chromatin remodeling in mouse ES cells; AID 602393; reporter increase, % at 12.5 µM; actives 2% (n = 350,000); Bmi1-luciferase knock-in reporter, 24 h; 100% = twice the neutral-well signal; in the data active means activation above about 40%; inconclusive means no clear call, values can overlap the other calls;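 further: 0% = median of the plate's neutral control wells and 100% = double that signal; a rise in the Bmi1 reporter signal indicates esBAF inhibition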
ssDAF-12 act: activates DAF-12 receptor from parasite S. stercoralis; HEK293 ssDAF-12/GRIP1 lit1-tk-luc reporter, luminescence; % of 3 µM dafachronic acid response; activation, % at 6.8 µM; actives 1% (n = 370,000);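 active means activation above the mean over all tested compounds plus 3 SD, cut at about 0.9% in these data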;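 further: 0% = DMSO-only wells and 100% = 3 µM delta7-dafachronic acid wells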
hgDAF12 agonist: activates the H. glycines DAF-12 receptor ligand-binding domain; AID 687014; actives 1.8% (n = 370,000); activation, % at 6.8 µM; HEK293 GAL4-hgDAF12 UAS-luciferase reporter, agonist luminescence; normalized to butyrate control;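 active means activation above a cutoff set at the mean of all screened compounds plus 3 SD, cut at about 10% in these data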;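 further: 0% = DMSO wells and 100% = sodium butyrate wells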
hgDAF12 ag: hgDAF-12 agonism, confirmation assay; shares compounds with hgDAF12 agonist; HEK293 GAL4-hgDAF12 luciferase reporter, agonist mode; percent of butyrate response; activation, % at 6.8 µM; actives 80% (n = 3,300);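 active means mean activation over triplicate wells above the hit cutoff derived from the earlier primary screen, cut at about 11% in these data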;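 further: 0% = DMSO low control and 100% = 2 mM sodium butyrate high control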
LXRb DAF12 ctr: activates human LXR-beta, counter-screen for DAF-12 agonists. shares compounds with hgDAF12 agonist. HEK293 Gal4-LXR luciferase reporter, 24 h. activation, % at 6.8 µM. 3,300 tested, under 10 active;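 active means mean activation of the triplicate above a set limit carried over from the primary screen, none filed active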
Target sequence (P55055 whole entry, looked up, the tested form may be a part): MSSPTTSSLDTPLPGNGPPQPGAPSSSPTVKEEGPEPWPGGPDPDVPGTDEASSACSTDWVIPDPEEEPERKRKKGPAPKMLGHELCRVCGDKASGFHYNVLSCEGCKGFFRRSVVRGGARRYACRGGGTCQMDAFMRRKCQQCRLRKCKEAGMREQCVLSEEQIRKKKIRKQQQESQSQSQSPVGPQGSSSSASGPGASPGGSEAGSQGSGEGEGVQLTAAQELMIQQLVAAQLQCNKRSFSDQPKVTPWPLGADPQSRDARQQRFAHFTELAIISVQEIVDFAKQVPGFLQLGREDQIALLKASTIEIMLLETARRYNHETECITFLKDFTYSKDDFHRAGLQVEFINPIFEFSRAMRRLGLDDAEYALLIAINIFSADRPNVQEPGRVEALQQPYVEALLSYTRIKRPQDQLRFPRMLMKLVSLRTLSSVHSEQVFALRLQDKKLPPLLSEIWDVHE
The depositor's hits bear a star; ? = inconclusive; nt = no result shown; ! = not active in a repeat. The list is not random: actives were taken first. Their share in the collection is about 4.2%.

SMILES	hcDAF-12 act	Wnt act	DAX1 inh	esBAF inh	ssDAF-12 act	hgDAF12 agonist	hgDAF12 ag	LXRb DAF12 ctr
Cn1c(-c2ccc(Cl)cc2)cnc1N	-1	-6	0	0	-1	-1	nt	nt
COc1cccc(/C=C2\SC(N3CCC(C)CC3)=NC2=O)c1OC	1	1	0	7	-1	0	nt	nt
O=C(Nc1nccs1)c1ccc(-c2ccc([N+](=O)[O-])cc2)o1	4	-1	2	69*	0	18*	12*	1
Cc1cccc(NC(=O)C[C@H]2CC[C@H]3[C@@H](COc4ccc(NC(=O)NC(C)C)cc4C(=O)N3C)O2)c1	nt	nt	nt	-1	nt	nt	nt	nt
Cc1cc(C(=O)COC(=O)c2n[nH]c(=O)c3ccccc23)c(C)n1C	-1	25	3	22	-1	6	nt	nt
Cn1nccc1-c1coc2c(C(=O)NCc3ccccc3)cccc12	0	1	-1	38	-1	4	nt	nt
CC(NC(=O)c1cc2c(=O)n(C)c3ccccc3c2n1C)c1ccc2c(c1)OCCO2 (stereo unspecified)	-1	-2	0	0	-1	17*	-4	0
CC(=O)Nc1ccc(-c2cn3c(n2)SCC3)cc1	1	10	1	9	0	2	nt	nt
O=C(CCl)Nc1ccccc1C(=O)Nc1ccc2c(c1)OCO2	5	3	0	nt	0	19*	7	1
COc1ccc(CNC(=O)CCNS(=O)(=O)c2ccc(Cl)cc2)cc1	-1	-2	0	-5	-1	2	nt	nt
CC(C)C(=O)Nc1ccc(-c2nnc(-c3ccccc3)o2)cc1	5	?	2	-7	1	14*	17*	1
Fc1cccc2sc(Nc3nc4cc5c(cc4s3)OCO5)nc12	6.3*	14	3	96*	1.1*	16*	14*	1
CC(=O)N[C@H]1CC[C@H](CC(=O)NCc2ccc(Cl)cc2)O[C@@H]1CO	nt	nt	nt	4	nt	nt	nt	nt
CCOC(=O)C1(Cc2ccccc2Cl)CCN(C(=O)c2cnccn2)CC1	1	12	2	67*	0	16*	11*	0
CNC[C@@H]1Oc2ncc(C#CC3(O)CCCC3)cc2C(=O)N([C@H](C)CO)C[C@@H]1C	nt	nt	nt	1	nt	nt	nt	nt
COCCNC(=O)c1cc(-c2cccs2)on1	1	?	1	26	0	37*	28*	0
Cc1ccccc1C(=O)NCC(=O)c1ccccc1	5	3	2	nt	0	13*	11*	0
COc1ccc(-n2ncc3c(N4CCC(C(N)=O)CC4)ncnc32)cc1	5	nt	3	16	0	14*	15*	1
C[C@@H]1CN([C@@H](C)CO)C(=O)c2cc(NC(=O)CCC(F)(F)F)ccc2O[C@@H]1CN(C)CC1CC1	nt	nt	nt	-3	nt	nt	nt	nt
CCOc1cc(/C=N/NC(=O)N/N=C/c2ccc(O)c(OCC)c2)ccc1O	5	49*	-1	nt	1.1*	14*	16*	1
C[C@H](CO)N1C[C@H](C)[C@@H](CN(C)S(=O)(=O)c2cccs2)OCCCC[C@H](C)Oc2ccc(NC(=O)c3ccncc3)cc2C1=O	nt	nt	nt	-3	nt	nt	nt	nt
CCOc1ncccc1C(=O)OCC(=O)Nc1c(C)cc(C)cc1C	-1	nt	0	1	0	-1	nt	nt
COc1ccc(C(=O)Nc2nc3cc4c(cc3s2)OCO4)c(OC)c1	2	7	3	36	-1	17*	17*	1
Cc1ccc2nc(SCC(=O)N3CCCC3)nc(=O)n2c1	1	4	2	-1	-1	2	nt	nt
CC(C)=CC(=O)Nc1ccc(Br)cc1	3	-3	3	66*	-1	16*	15*	1
SMILES	hcDAF-12 act	Wnt act	DAX1 inh	esBAF inh	ssDAF-12 act	hgDAF12 agonist	hgDAF12 ag	LXRb DAF12 ctr
CCOc1cccc(C(=O)NC(=S)Nc2ccc3c(c2)OCCO3)c1	2	-1	0	?	-1	8	nt	nt
COc1cccc(-n2cc(-c3ccc(F)cc3)[nH]c2=S)c1	5.6*	18	1	55*	0	20*	12*	1
Cc1ccccc1-c1ccc([C@H]2[C@@H](CO)N3CCCCN(C(=O)c4cccnc4)C[C@@H]23)cc1	nt	nt	nt	-3	nt	nt	nt	nt
CCCNC(=O)c1cccc(COc2ccccc2OC)c1	1	15	2	1	0	17*	14*	1
O=C(N/N=C/c1ccc(OC(=O)c2ccco2)cc1)c1ccccn1	3	15	4.0*	nt	0	17*	15*	1
C[C@@H]1CN([C@H](C)CO)C(=O)c2cc(-c3ccc(F)cc3)cnc2O[C@H]1CN(C)Cc1ccc(F)cc1	nt	nt	nt	-7	nt	nt	nt	nt
CCNC(=O)[C@@H]1[C@@H](CO)[C@@H]2Cn3c(ccc(-c4cncnc4)c3=O)[C@@H]2N1C(=O)c1ccccc1F	nt	nt	nt	-7	nt	nt	nt	nt
CS(=O)(=O)c1ccc2nc(NC(=O)c3cccs3)sc2c1	6.3*	17	4.0*	-52	1	15*	16*	1
CCNC(=O)Nc1ccc2c(c1)C(=O)N(C)[C@H]1CC[C@@H](CC(=O)NCC3CC3)O[C@@H]1CO2	nt	nt	nt	3	nt	nt	nt	nt
CC(=O)/C=C(\C)Nc1ccc(-c2cnc(-c3ccccc3)o2)cc1	6.2*	-4	4.0*	12	1	18*	13*	1
O=C(OCCOc1ccccc1)c1n[nH]c2ccccc12	1	38*	2	?	-1	15*	13*	1
Cc1nc(N)sc1C(=O)N/N=C/c1ccc([N+](=O)[O-])cc1	4	0	0	nt	-1	0	nt	nt
Cc1ccc(N=C2C(=O)Nc3ccccc32)cc1C	-1	0	0	3	0	-2	nt	nt
O=C(N/C=C/c1ccccc1)c1ccccc1	4	41*	3	nt	1	15*	16*	1
C[C@H]1CN([C@@H](C)CO)C(=O)c2cccc(NC(=O)C3CCCCC3)c2O[C@H]1CN(C)C	nt	nt	nt	-7	nt	nt	nt	nt
CO[C@@H]1CN(C)C(=O)c2ccc(NC(=O)C3CCOCC3)cc2OC[C@H](C)N(Cc2nccs2)C[C@@H]1C	nt	nt	nt	1	nt	nt	nt	nt
COc1cc(N/N=C/c2ccccc2O)ncn1	2	nt	-1	nt	0	7	nt	nt
Cc1ccccc1CN1CCN(CCCc2ccccc2)C(CCO)C1 (stereo unspecified)	0	-3	0	-8	-1	4	nt	nt
N#C[C@@H]1N[C@@H](CO)[C@H]1c1ccc(-c2cccc(F)c2)cc1	nt	nt	nt	-2	nt	nt	nt	nt
